# PubChem BioAssay (NCATS)
# Records with an inconclusive call do not appear. Activity calls are given as the source filed them. Calls follow the shape of the dose curve; as a rule, active = well fitted curve in the direction sought with a large enough effect in the repeat runs; inconclusive = weak or mixed curves; inactive = no such curve, though single readings can be large; an effect the other way counts as inactive or inconclusive.
# How the values were obtained:
# [1] = target: Cytochrome P450 2D6 (Homo sapiens) (UniProt P10635); assay: Cytochrome P450 family 2 subfamily D member 6 (CYP2D6) small molecule antagonists: luciferase biochemical (cell-free) qHTS assay (AID 1645840); conditions: P450-Glo CYP2D6 enzyme, luciferin luminescence, 1 h; series mostly up to 57.4 µM
# Outline: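 P450-Glo luminescent screen: recombinant CYP2D6 enzyme–proluciferin substrate mix preincubated with compound 10 min at room temperature, then NADPH regeneration added for 1 h at room temperature. Detection reagent added for 20 min; luciferin light read as relative luminescence units.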
# [2] = target: Cytochrome P450 2C9 (Homo sapiens) (UniProt P11712); assay: Cytochrome P450 family 2 subfamily C member 9 (CYP2C9) small molecule antagonists: luciferase biochemical (cell-free) qHTS assay (AID 1645842); conditions: P450-Glo CYP2C9 enzyme assay, luciferin luminescence; series mostly up to 57.4 µM
# Outline: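 Luminescence, after 20 min with luciferin detection reagent, reflected CYP2C9 turnover during a 1 h NADPH-driven reaction at 37C. Enzyme-substrate mix contained 0.4% bovine serum albumin and was preincubated with compound 10 min at room temperature.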
# Also: nearly all actives have a fitted effect of over 55% in size.
# Potency is read from the fitted curve at half-maximal effect.
# Cytochrome P450 2C9 (Homo sapiens), sequence (P11712 whole entry, looked up): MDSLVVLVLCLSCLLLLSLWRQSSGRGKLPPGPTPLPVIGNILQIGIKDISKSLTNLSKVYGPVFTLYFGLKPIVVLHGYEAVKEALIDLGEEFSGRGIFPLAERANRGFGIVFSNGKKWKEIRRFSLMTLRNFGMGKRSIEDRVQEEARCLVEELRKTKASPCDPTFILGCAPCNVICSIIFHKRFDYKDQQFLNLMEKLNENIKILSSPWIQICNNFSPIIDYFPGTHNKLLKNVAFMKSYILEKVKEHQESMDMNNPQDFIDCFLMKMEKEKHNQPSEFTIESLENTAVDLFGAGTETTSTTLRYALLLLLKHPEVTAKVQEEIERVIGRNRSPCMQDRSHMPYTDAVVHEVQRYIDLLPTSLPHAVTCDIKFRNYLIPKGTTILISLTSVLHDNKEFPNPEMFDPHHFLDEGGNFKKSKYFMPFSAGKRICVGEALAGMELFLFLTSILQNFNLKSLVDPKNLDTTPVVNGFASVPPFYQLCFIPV
# Cytochrome P450 2D6 (Homo sapiens), sequence (P10635 whole entry, looked up): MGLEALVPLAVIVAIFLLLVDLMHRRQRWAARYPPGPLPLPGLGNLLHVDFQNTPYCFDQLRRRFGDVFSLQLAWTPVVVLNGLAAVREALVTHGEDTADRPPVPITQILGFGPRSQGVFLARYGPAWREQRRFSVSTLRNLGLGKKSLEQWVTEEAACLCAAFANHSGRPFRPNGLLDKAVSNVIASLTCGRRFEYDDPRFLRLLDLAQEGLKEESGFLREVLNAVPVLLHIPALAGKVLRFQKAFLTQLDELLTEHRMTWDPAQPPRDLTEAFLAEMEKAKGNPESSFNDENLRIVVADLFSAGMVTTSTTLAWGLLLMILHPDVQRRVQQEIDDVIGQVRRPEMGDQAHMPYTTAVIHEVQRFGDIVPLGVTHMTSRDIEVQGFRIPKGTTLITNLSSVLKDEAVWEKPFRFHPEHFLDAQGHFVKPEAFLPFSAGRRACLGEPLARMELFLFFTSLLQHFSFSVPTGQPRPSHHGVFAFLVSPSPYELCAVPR
SMILES,Potency [1],Potency [2]
COc1ccc(NC(=O)CSc2oc(-c3cccs3)nc2S(=O)(=O)c2ccc(Br)cc2)c(OC)c1,inactive,0.477 µM (active)
COc1cccc(NC(=O)Cn2c(=O)n(CC(=O)NCc3ccc(C)cc3)c(=O)c3sccc32)c1,0.107 µM (active),–
COc1ccc(-c2nc(SCC(=O)Nc3ccc4c(c3)OCO4)c(-c3ccc(OC)cc3)[nH]2)cc1,5.35 µM (active),0.849 µM (active)
O=C(Cn1c(=O)n(Cc2ccco2)c(=O)c2oc3ccccc3c21)Nc1ccccc1,0.756 µM (active),4.77 µM (active)
CC1=CC(O)=NS(=O)(=O)O1,inactive,inactive
CC(O)CNC(=O)C(=O)Nc1c2c(nn1-c1ccc(Cl)cc1)CSC2 (configuration not stated),inactive,–
Cc1ccc(Cn2c(CN3CCC(C(=O)NCCc4ccccc4)CC3)cc3ccccc32)cc1,0.0477 µM (active),2.13 µM (active)
C[C@H]1[C@@H](OC(=O)CCC(=O)O)O[C@@H]2O[C@]3(C)CC[C@H]4[C@H](C)CC[C@@H]1[C@@]24OO3,inactive,inactive
C[C@H](O[C@H]1OCCN(Cc2n[nH]c(=O)[nH]2)[C@H]1c1ccc(F)cc1)c1cc(C(F)(F)F)cc(C(F)(F)F)c1,10.7 µM (active),9.52 µM (active)
Cc1c(Cl)cccc1NC(=O)Cn1cc(C(=O)C2CCCCC2)c2ccccc21,5.35 µM (active),2.13 µM (active)
Cc1ccccc1CNC(=O)CCCn1c(=O)c2cccn2c2ccccc21,6.74 µM (active),9.52 µM (active)
COc1ccc(CCNc2nc(SCc3ccccc3Cl)nc3ccccc23)cc1OC,0.756 µM (active),0.19 µM (active)
Cc1ccc(Cn2ccnc2SCC(=O)Nc2nc3ccccc3s2)cc1,10.7 µM (active),8.49 µM (active)
CNC(=O)c1ccc(CSc2nc3ccncc3n2Cc2ccc(C)cc2)cc1,13.5 µM (active),7.56 µM (active)
NC(=O)C[C@H](N)C(=O)O,inactive,inactive
CC1(C#N)CCN(c2c(C(=O)N3CCC(C(=O)C4CC4)CC3)cnc3c(F)cc(F)cc23)CC1,16.9 µM (active),9.52 µM (active)
COC(=O)c1ccc(C2C=C(c3ccc(Cl)cc3)Nc3nc4ccccc4n32)cc1 (configuration not stated),3.38 µM (active),2.68 µM (active)
COc1ccc(C(=O)Oc2ccc(C(c3c(C)[nH][nH]c3=O)c3c(C)[nH][nH]c3=O)cc2OC)cc1,inactive,3.38 µM (active)
COc1ccc(C(=O)Nc2nc3ccccc3n2CCOc2ccc(Cl)cc2)cc1,inactive,26.8 µM (active)

SMILES,Potency [1],Potency [2]
Cc1cccc(NC(=O)CSc2nc3ccccc3c3nc(CCn4cncc4C)nn23)c1,3.01 µM (active),1.51 µM (active)
CN1C(=O)c2ccccc2Sc2ccc(NC(=O)Cc3ccc(Cl)cc3)cc21,6.01 µM (active),12 µM (active)
CN1C(=O)NC(Cc2c[nH]c3c(Cl)cccc23)C1=O (configuration not stated),inactive,13.5 µM (active)
Cc1ccc2nc(NC(=O)CSc3nccn3Cc3ccccc3)sc2c1,8.49 µM (active),9.52 µM (active)
COc1cccc(Cn2c(SCC(=O)N3CCN(c4ccc(F)cc4)CC3)nc3ccccc32)c1,10.7 µM (active),2.13 µM (active)
OC[C@@H](O)C(O)[C@@H](O)CO (some centres not stated),inactive,inactive
COc1ccccc1CNC(=O)C1CCCN(c2nc3ccccc3n3cccc23)C1 (configuration not stated),2.68 µM (active),0.0674 µM (active)
COc1cccc(CNCc2cccn2-c2nnc(N3CCN(c4ccccc4)CC3)s2)c1,3.38 µM (active),9.52 µM (active)
COc1ccc(CC(=O)Nc2c(C(=O)N3CCN(c4ccccc4F)CC3)oc3ccccc23)cc1OC,inactive,inactive
Cc1ccc(NC(=O)Cn2cc(C(=O)c3ccco3)c3ccccc32)c(C)c1,6.74 µM (active),0.849 µM (active)
Cc1ccc(NC(=O)Cn2c(=O)n(CCC(=O)N3CCc4ccccc4C3)c(=O)c3ccccc32)c(C)c1,inactive,0.338 µM (active)
Cc1cc(NC(=O)C2CCN(S(=O)(=O)c3ccc4[nH]c(=O)oc4c3)CC2)ccc1Br,16.9 µM (active),0.425 µM (active)
COc1ccc(Cn2c(CCC(=O)Nc3cccc(OC)c3)nc3cccnc32)cc1,2.68 µM (active),4.77 µM (active)
CCOc1ccccc1NC(=O)Cn1c(=O)n(CCC(=O)NCc2ccc3c(c2)OCO3)c(=O)c2ccccc21,0.425 µM (active),0.601 µM (active)
C=Cc1ccc(Cn2c(SCC(=O)N3CCN(c4ccc(F)cc4)CC3)nc3ccccc32)cc1,inactive,3.38 µM (active)
COc1ccccc1Nc1nc(-c2ccccc2F)nc2ccccc12,inactive,12 µM (active)
Cc1ccc(C2=CC(c3ccccc3F)n3c(nc4ccccc43)N2)cc1C (configuration not stated),10.7 µM (active),6.01 µM (active)
COC(=O)Cc1ccc(NC(=O)C2=C(C)NC(Nc3nc4ccccc4o3)=NC2c2ccccc2Cl)cc1 (configuration not stated),inactive,0.756 µM (active)
CCc1ccc(-n2c(SCc3ccccc3F)nc3[nH]ncc3c2=O)cc1,12 µM (active),4.77 µM (active)

SMILES,Potency [1],Potency [2]
CCOC(=O)N1CCc2c(sc3c2c(=O)n(CCc2ccccc2)c(=O)n3CC(=O)Nc2cccc(C)c2)C1,1.07 µM (active),1.69 µM (active)
COc1ccc(CCNC(=O)c2nc(SCc3ccccc3F)ncc2Cl)cc1OC,inactive,0.379 µM (active)
Cc1ccccc1-n1c(SCc2ccc(Cl)cc2)nc2[nH]ncc2c1=O,21.3 µM (active),2.39 µM (active)
CCC(Sc1nc2ccccc2c2nc(CCn3cncc3C)nn12)C(=O)Nc1cccc(OC)c1 (configuration not stated),12 µM (active),1.9 µM (active)
Cc1nnc(N2CCC(C(=O)NCCc3ccccc3Cl)CC2)c2nn(-c3ccccc3)c(C)c12,2.13 µM (active),1.9 µM (active)
COc1ccc(CC(=O)NCC(c2cccs2)S(=O)(=O)c2ccc(Cl)cc2)cc1 (configuration not stated),6.01 µM (active),2.39 µM (active)
OC[C@H]1O[C@@H]2O[C@H]3[C@H](O)[C@@H](O)[C@@H](O[C@H]4[C@H](O)[C@@H](O)[C@@H](O[C@H]5[C@H](O)[C@@H](O)[C@@H](O[C@H]6[C@H](O)[C@@H](O)[C@@H](O[C@H]7[C@H](O)[C@@H](O)[C@@H](O[C@H]1[C@H](O)[C@@H]2O)O[C@@H]7CO)O[C@@H]6CO)O[C@@H]5CO)O[C@@H]4CO)O[C@@H]3CO,inactive,inactive
CCOCCCNC(=O)C(=O)Nc1c2c(nn1-c1ccc(OC)cc1)CSC2,inactive,10.7 µM (active)
CC(C)(C)c1ccc(S(=O)(=O)c2cnc(SCC(=O)Nc3ccc(F)c(Cl)c3)[nH]c2=O)cc1,16.9 µM (active),0.536 µM (active)
CC(=O)c1ccc(N2CCN(c3ncnc4c3cnn4C)CC2)cc1,inactive,inactive
Cc1ccc(-n2ncc3c(NCCCn4ccnc4)ncnc32)cc1Cl,3.79 µM (active),0.601 µM (active)
COc1ccc(NC(=O)C2CCCN(c3nnc(C)c4c(C)n(-c5ccccc5)nc34)C2)cc1Cl (configuration not stated),16.9 µM (active),5.35 µM (active)
CN(C)[S+](=O)([O-])c1ccc([S+](=O)([O-])N(Cc2cccs2)Cc2ccccc2Cl)cc1,1.9 µM (active),3.79 µM (active)
COc1ccc(C(Nc2ccccn2)c2ccc3ccc(C)nc3c2O)cc1C (configuration not stated),21.3 µM (active),2.68 µM (active)
CN(C)S(=O)(=O)n1cc(/C=C(\NC(=O)c2ccccc2)C(=O)NCCCn2ccnc2)c2ccccc21,0.0535 µM (active),0.213 µM (active)
Cc1ccc(CNC(=O)C(C)n2nc(C)c3sc4ccccc4c3c2=O)cc1 (configuration not stated),13.5 µM (active),2.39 µM (active)
Oc1c(C(c2ccc(Cl)cc2Cl)N2CCN(Cc3ccccc3)CC2)sc2nc(-c3ccco3)nn12 (configuration not stated),7.56 µM (active),6.01 µM (active)
O=c1cc2nc(-c3cccs3)nc(SCCOc3ccc(Cl)cc3)n2[nH]1,inactive,19 µM (active)
NC(=O)C(c1ccccc1)(c1ccccc1)[C@H]1CCN(CCc2ccc3c(c2)CCO3)C1,0.0425 µM (active),8.49 µM (active)
